# Results filed as inconclusive are left out. A number with no mark means an inactive call. Calls of active or inactive are those of the source. Calls come from the whole dose curve; as a rule, active = well fitted inhibition curve with a large enough effect; inconclusive = small, poorly fitted or top-dose-only effect; inactive = no such curve, though single readings can be large or run the other way.
# Biological target: Cruzipain (Trypanosoma cruzi) (UniProt P25779)
# Assay: Confirmation qHTS Assay for Inhibitors of Cruzain; note: nearly all actives have a fitted effect of over 40% in size;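 for activity change, negative = inhibition: plate controls were uninhibited enzyme control for no effect and buffer wells lacking enzyme for full effect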
# Details: purified cruzain, Z-FR-AMC fluorescence, 0.01% Triton
# Outline: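 Purified cruzain, 1.5 nM, pre-incubated 15 min at room temperature with compound in 100 mM sodium acetate pH 5.5, 5 mM DTT, 0.01% Triton X-100. Then 2 uM Z-FR-AMC added; AMC fluorescence (ex 360/em 450 nm) increase over 60 s gave reaction progress.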
# Potency is the fitted concentration of half-maximal effect.
# Sequence of Cruzipain (Trypanosoma cruzi) (P25779 123-467 limits assumed): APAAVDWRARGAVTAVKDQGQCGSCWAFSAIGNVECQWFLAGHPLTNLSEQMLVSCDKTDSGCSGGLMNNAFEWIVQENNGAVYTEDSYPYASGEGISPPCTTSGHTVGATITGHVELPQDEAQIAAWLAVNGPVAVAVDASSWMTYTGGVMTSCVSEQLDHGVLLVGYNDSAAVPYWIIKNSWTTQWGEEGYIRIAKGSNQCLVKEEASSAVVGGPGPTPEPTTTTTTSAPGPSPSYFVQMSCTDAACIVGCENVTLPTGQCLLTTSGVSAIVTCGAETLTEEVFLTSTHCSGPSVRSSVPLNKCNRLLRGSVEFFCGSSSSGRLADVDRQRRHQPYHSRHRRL
Compound,"activity change, negative = inhibition [%]",Potency
O=C(NCCc1nc2ccccc2n1CCOc1cccc2ccccc12)C1CCCCC1,-11.4,–
O=C(NCCc1nc2ccccc2n1CCCOc1ccccc1Cl)C1CCCCC1,–,1580 nM (active)
O=C(NCCc1nc2ccccc2n1Cc1ccccc1F)c1ccc(F)cc1,–,1580 nM (active)
Cc1ccc2[nH]c(=O)c(CN(Cc3ccco3)Cc3nnnn3Cc3ccccc3)cc2c1,-13.8,–
CC(=O)NCCCc1ccc(C(=O)COC(=O)CNC(=O)c2ccc3ccccc3c2)cc1,-5.36,–
CCN(c1ccccc1)c1nc(N)nc(C#N)n1,–,14100 nM (active)
N#Cc1nc(Nc2ccccc2)nc(NC2CCCC2)n1,–,708 nM (active)
Cc1ccccc1OCC(=O)NCC(=O)OCC(=O)c1ccc2ccccc2c1,–,14100 nM (active)
Cc1cc(OCCn2c(CCNC(=O)C3CCCCC3)nc3ccccc32)ccc1Cl,–,1000 nM (active)
O=C(NCCc1nc2ccccc2n1CCOc1ccccc1)C1CCCCC1,–,794 nM (active)
Cc1csc(N/N=C/c2ccc(O)c([N+](=O)[O-])c2)n1,-63.9,–
COc1ccc(NS(=O)(=O)c2cc(NC(=O)/C=C/c3ccccc3OC)ccc2N2CCCCC2)cc1,2.33,–
COc1nc(C#N)nc(N2CCCCC2)n1,–,2820 nM (active)
CC(C)(C)OC(=O)Cc1nnc(C(C(=O)OCc2ccccc2)c2ccccc2)o1 (stereo not drawn),-12.3,–
C/C(CC(=O)Nc1ccc(Cl)c(Cl)c1)=N\NC(N)=S,–,1120 nM (active)
c1ccc(CN(Cc2ccccc2)Cc2nnc(-c3cc4ccccc4[nH]3)o2)cc1,-7.39,–
C=Cc1nc(Nc2cc(F)cc(F)c2)nc(NC2CCCC2)n1,-5.68,–
N#Cc1c(NC(=O)CSc2ncnc3c2cnn3-c2ccccc2Cl)sc2c1CCCC2,-1.46,–
COc1ccc(-c2nc(C#N)c(NCCCN3CCOCC3)o2)cc1,-29.3,–
C=C(C)C(=O)OC1(C(F)(F)F)Oc2cc(C)ccc2NC1=O (stereo not drawn),–,14100 nM (active)
Cc1ccccc1OCC(=O)NCC(=O)OCC(=O)c1ccc2c(c1)CCCC2,-3.79,–
COc1ccc(OC)c(NC(=O)C(OC(=O)CNC(=O)c2ccccc2)c2ccccc2)c1 (stereo not drawn),–,11200 nM (active)
N#CN1CCC(NS(=O)(=O)c2ccc(C(F)(F)F)cc2)CC1,-6.95,–

# Reference: PubChem BioAssay AID2158 (National Center for Advancing Translational Sciences (NCATS), 2009)
